Screening data from PubChem.
Hits are enriched below; roughly 10% of the tested compounds scored in any of these assays.
Pf growth 96h: inhibits malaria parasite growth, 96 h; 6.9% of 320,000 active; P. falciparum luciferase reporter growth, 96 h; Potency, µM (doses to about 28.7 µM), usual class: inhibitors; active = well fitted inhibition curve with a large enough effect; inconclusive = small, poorly fitted or top-dose-only effect, or another doubt; inactive = no such curve, though single readings can be large or run the other way
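Readout is luminescence from an integrated firefly luciferase in P. falciparum. Red cells, 2% hematocrit and 0.05% parasitemia final, were cultured with compound through two parasite generations (96 hours) at 37 C, 5% CO2.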
SARS PLP yeast: blocks SARS-CoV papain-like protease in a yeast assay; AID 485353; 0.19% of 330,000 active; S. cerevisiae expressing SARS-CoV PLpro, growth rescue; Potency, µM (highest dose often 32.9 µM), hits mostly activators; note: nearly all actives have a fitted effect of over 55% in size
NS1 inh: inhibitors of influenza NS1 protein function | 0.4% of 270,000 active | AID 2326 | Potency, µM (top dose mostly 46.1 µM); note: actives are rising curves; nearly all actives have a fitted effect of over 50% in size
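In this qHTS, NS1 from influenza A is expressed in budding yeast, where it slows growth. Cells are switched from glucose to 2% galactose medium (pH 6.0, -URA), treated with compound, and growth recovery is read at OD600.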
Pf growth 48h: P. falciparum growth inhibition at 48 hours (one generation); P. falciparum luciferase growth in erythrocytes, 48 h; Potency, µM (top dose mostly 28.7 µM), actives largely listed as inhibitors; 5.9% of 310,000 active; AID 504832; active = well fitted inhibition curve with a large enough effect; inconclusive = small, poorly fitted or top-dose-only effect, or another doubt; inactive = no such curve, though single readings can be large or run the other way
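In quantitative HTS format, infected erythrocytes bearing luciferase-reporter parasites were treated for a single generation at 37 C. Luminescence after adding detection reagent served as the growth measure.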
Of the large screens only hits and unclear results are named; the others gave an inactive call. Unless noted, calls come from the whole dose curve.

NC(=O)c1ccc(Oc2ccc3c(c2)CCC3)c([N+](=O)[O-])c1	none
CC1NC(=S)N(C2CCCCC2)C1=O (stereo not drawn)	Pf growth 96h 4.7µM (no result: NS1 inh)
NS(=O)(=O)c1ccc(CNC(=S)NC2CCCC2)cc1	Pf growth 96h 13µM
Cc1cc2cc(C(c3nnnn3CC3CCCO3)N3CCCc4ccccc43)c(=O)[nH]c2cc1C (stereo not drawn)	NS1 inh 5µM, Pf growth 48h inconclusive
COc1ccc(CCNC(=O)COc2ccc(S(=O)(=O)NC3CCCCC3)cc2Cl)cc1OC	Pf growth 48h 12µM
Cc1ccc2cc(C(c3nnnn3CC3CCCO3)N3CCc4ccccc4C3)c(=O)[nH]c2c1 (stereo not drawn)	Pf growth 48h inconclusive
CCOC(=O)CN1C(=O)COc2ccc(Cl)cc21	Pf growth 96h inconclusive
CC(C)NS(=O)(=O)c1ccc(CCC(=O)N2CCC(C(N)=O)CC2)cc1	none
COCCn1c(SCC(=O)c2cccc(OC)c2)nnc1-c1ccco1	Pf growth 96h 13.1µM
CCOC(=O)Cn1nc(C)c2ccccc2c1=O	none (no result: Pf growth 96h)
O=C(NCC1CCOCC1)C1CCC(=O)N(Cc2cccc(C(F)(F)F)c2)C1 (stereo not drawn)	Pf growth 96h inconclusive
COCCCn1c(SCC(=O)NC2CCCCC2)nnc1-c1ccco1	Pf growth 96h 2.33µM
COCCn1c(CN(C)Cc2ccccc2)nc2c1c(=O)n(C)c(=O)n2C	Pf growth 96h 5.86µM (no result: Pf growth 48h)
CCCCn1c(SCC(N)=O)nc2c(sc3ccccc32)c1=O	none (no result: Pf growth 48h)
COc1ccc(Cc2nnc(NC(=O)Nc3ccccc3)s2)cc1OC	Pf growth 96h inconclusive
COC(C#CCCN(C)C)(c1ccccc1)c1ccccc1	Pf growth 96h inconclusive, Pf growth 48h 1.7µM
COc1ccc(NC(=O)CN2C(=O)c3ccccc3Sc3ccc(C(=O)N4CCOCC4)cc32)c(OC)c1	Pf growth 48h 10µM (no result: NS1 inh)
CC(=O)N1c2ccc(S(=O)(=O)N3CCC(C(=O)NC4CCC(C)CC4)CC3)cc2CC1C (stereo not drawn)	Pf growth 96h 5.2µM, Pf growth 48h inconclusive
CCc1ccc(C(O)(CNCc2ccccc2)c2ccccc2)cc1 (stereo not drawn)	Pf growth 96h inconclusive, Pf growth 48h inconclusive
O=C(O)CC[P+](c1ccccc1)(c1ccccc1)c1ccccc1	none (no result: Pf growth 96h, SARS PLP yeast, Pf growth 48h)
CN(CC(=O)NCc1ccccn1)S(=O)(=O)c1ccc(F)cc1	Pf growth 96h 15µM
CCCCCn1c(=O)c(C(=O)Nc2ccccc2N)c(O)c2ccccc21	Pf growth 48h 4.15µM
O=c1[nH]c2cc3c(cc2cc1CN(CC1CCCO1)S(=O)(=O)c1ccc(Cl)cc1)OCCO3 (stereo not drawn)	Pf growth 96h 12µM
CC(OC(=O)c1cccc(-n2cnnn2)c1)C(=O)Nc1ccc(N(C)C)cc1 (stereo not drawn)	none (no result: NS1 inh)
Cc1cc(C)cc(NC(=O)COC(=O)CC2CCCC2)c1	none (no result: NS1 inh)
Cn1c(NC(=O)C[n+]2cc(-c3ccc(Cl)cc3)n3c2CCC3)cc(=O)n(C)c1=O	Pf growth 96h 0.33µM, Pf growth 48h 4.1µM
CN(Cc1ccccc1)C(=O)CC(c1ccccc1)c1cc(Cl)ccc1O (stereo not drawn)	Pf growth 96h 10.4µM, Pf growth 48h inconclusive
CCCCCCCOC(=O)C1=C(C)Nc2ncnn2C1c1cccs1 (stereo not drawn)	Pf growth 48h 10µM
CC(C)Cn1c(=O)c(C(=O)NCc2ccccn2)c(O)c2ccccc21	Pf growth 48h 11.7µM
CCC(C)C1NC(=S)N(C2CCCCC2)C1=O (stereo not drawn)	Pf growth 96h inconclusive, Pf growth 48h inconclusive
COc1cc(-c2nc(-c3cccc(C(F)(F)F)c3)no2)cc(OC)c1OC	Pf growth 96h 12µM, Pf growth 48h inconclusive
Cc1ccc(CS(=O)(=O)CCC(=O)NCc2ccccc2Cl)cc1	NS1 inh inconclusive
COc1ccc2cc3cc(C(=O)Nc4cc(OC)c(OC)c(OC)c4)oc3nc2c1	Pf growth 96h inconclusive (no result: Pf growth 48h)
CC(C)N(Cc1ccccc1)C(=O)COC(=O)c1cc(S(=O)(=O)N(C)C)ccc1N1CCCC1	none (no result: Pf growth 96h, NS1 inh, Pf growth 48h)
